Laboratory results as given in the supplement of paper PMC12645437, “Orthogonal IMiD-Degron Pairs Induce Selective Protein Degradation in Cells” (ACS Chemical Biology, 2025).
Over roughly 8,300 sequences, “log2 fold change of degron read counts, EGFP-low vs EGFP+ sorted cells (limma voom), compound-induced degradation” has its median near -1.1; the highest 2% begin near 3.2. The full list was thinned out, with the highest values kept by preference.

Target: T1, CRBN, Q96SW2
T1 chain: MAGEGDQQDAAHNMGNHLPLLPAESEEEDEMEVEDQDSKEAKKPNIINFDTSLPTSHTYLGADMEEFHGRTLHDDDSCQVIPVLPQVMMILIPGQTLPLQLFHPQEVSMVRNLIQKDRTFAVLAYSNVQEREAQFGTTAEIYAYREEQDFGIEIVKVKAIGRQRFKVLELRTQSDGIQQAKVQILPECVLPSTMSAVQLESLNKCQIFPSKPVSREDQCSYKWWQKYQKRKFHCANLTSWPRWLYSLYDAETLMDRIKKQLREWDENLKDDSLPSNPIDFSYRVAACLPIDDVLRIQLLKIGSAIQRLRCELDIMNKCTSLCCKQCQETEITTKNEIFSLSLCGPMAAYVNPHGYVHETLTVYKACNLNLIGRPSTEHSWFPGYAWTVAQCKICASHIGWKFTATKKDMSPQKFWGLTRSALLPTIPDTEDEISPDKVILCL
Experiment: log2 fold change of degron read counts, EGFP-low vs EGFP+ sorted cells (limma voom), compound-induced degradation; higher = more compound-induced degradation of the degron-EGFP fusion; degrons are variants of IKZF1/3 zinc finger 2; compound dose not given here
Details: Jurkat, 18 h

[1] = compound: compound 19 (5-tert-butyl-thalidomide)
[2] = compound: compound 22 (5-morpholino-thalidomide)
[3] = compound: compound 33 (diphenyl IMiD analogue)
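Note: pooled lentiviral library of zinc finger degron-EGFP fusions in mCherry-positive Jurkat cells, FACS-sorted after compound exposure, with degron abundance counted by next-generation sequencing.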

| Sequence | log2 fold change of degron read counts [1] | log2 fold change of degron read counts [2] | log2 fold change of degron read counts [3] | log2 fold change of degron read counts (compound: thalidomide) |
| --- | --- | --- | --- | --- |
| FICNQCGRSFTQKGNLLRHIKL [46F_47I_49N_50Q_52G_53R_54S_55F_67L_, Q9UKT9] | -3.32 | -3.15 | -3.35 | -3.61 |
| FACEQCGAKFTQKGNLLRHIKL [46F_47A_49E_50Q_52G_53A_54K_55F_67L_, Q9UKT9] | 1.9 | -1.51 | -3.24 | -1.44 |
| LTCEICGFECTQKGNLLRHIKL [46L_47T_49E_50I_52G_53F_54E_55C_67L_, Q9UKT9] | -0.328 | 0.102 | -0.375 | 0.759 |
| FSCPICGHVFTQKGNLLRHIKL [46F_47S_49P_50I_52G_53H_54V_55F_67L_, Q9UKT9] | -2.55 | -2.29 | -1.52 | -1.64 |
| FLCDVCGAKFTQKGNLLRHIKL [46F_47L_49D_50V_52G_53A_54K_55F_67L_, Q9UKT9] | -1.99 | -3.99 | -1.78 | -0.928 |
| FLCEICGHCFTQKGNLLRHIKL [46F_47L_49E_50I_52G_53H_54C_55F_67L_, Q9UKT9] | -3.3 | -3.75 | -3.16 | -2.4 |
| FMCEICGHTFTQKGNLLRHIKL [46F_47M_49E_50I_52G_53H_54T_55F_67L_, Q9UKT9] | -3.32 | -4.22 | -2.78 | -3.14 |
| LICPICGFRCTQKGNLLRHIKL [46L_47I_49P_50I_52G_53F_54R_55C_67L_, Q9UKT9] | 0.753 | 2.24 | 1.19 | 2.84 |
| LWCPICGFRCTQKGNLLRHIKL [46L_47W_49P_50I_52G_53F_54R_55C_67L_, Q9UKT9] | 3.02 | 3.7 | 2.31 | 2.05 |
| LWCPICGFNCTQKGNLLRHIKL [46L_47W_49P_50I_52G_53F_54N_55C_67L_, Q9UKT9] | 2.43 | 3.5 | 2.36 | 1.53 |
| LDCPICGFNCTQKGNLLRHIKL [46L_47D_49P_50I_52G_53F_54N_55C_67L_, Q9UKT9] | -0.713 | -1.04 | -0.142 | 0.706 |
| LACPICGFNCTQKGNLLRHIKL [46L_47A_49P_50I_52G_53F_54N_55C_67L_, Q9UKT9] | 2.23 | 1.61 | 1.93 | 1.49 |
| LGCPICGFRCTQKGNLLRHIKL [46L_47G_49P_50I_52G_53F_54R_55C_67L_, Q9UKT9] | 3.17 | 2.04 | 0.549 | 1.14 |
| FRCPICGAIFTQKGNLLRHIKL [46F_47R_49P_50I_52G_53A_54I_55F_67L_, Q9UKT9] | -1.29 | -0.543 | 0.89 | 1.18 |
| FTCEQCGAQFTQKGNLLRHIKL [46F_47T_49E_50Q_52G_53A_54Q_55F_67L_, Q9UKT9] | -2.06 | -1.12 | 0.532 | -0.012 |
| FFCPICGHVFTQKGNLLRHIKL [46F_47F_49P_50I_52G_53H_54V_55F_67L_, Q9UKT9] | -0.996 | -1.35 | -1.19 | -1.12 |
| FACPICGHTFTQKGNLLRHIKL [46F_47A_49P_50I_52G_53H_54T_55F_67L_, Q9UKT9] | -2.03 | -2.66 | -2.44 | -2.56 |
| FKCNVCGAVFTQKGNLLRHIKL [46F_47K_49N_50V_52G_53A_54V_55F_67L_, Q9UKT9] | -2.44 | -2.91 | -3.25 | -2 |
| FICEICGAHFTQKGNLLRHIKL [46F_47I_49E_50I_52G_53A_54H_55F_67L_, Q9UKT9] | -0.091 | 1.87 | 1.79 | 2.1 |
| FQCEICGAHFTQKGNLLRHIKL [46F_47Q_49E_50I_52G_53A_54H_55F_67L_, Q9UKT9] | -0.0399 | 0.799 | 0.886 | 3.17 |
| FNCEICGAHFTQKGNLLRHIKL [46F_47N_49E_50I_52G_53A_54H_55F_67L_, Q9UKT9] | 2.65 | 0.0954 | -0.0262 | -0.422 |
| FLCEICGAHFTQKGNLLRHIKL [46F_47L_49E_50I_52G_53A_54H_55F_67L_, Q9UKT9] | 0.729 | -1.66 | 0.445 | 0.792 |
| FYCEICGAHFTQKGNLLRHIKL [46F_47Y_49E_50I_52G_53A_54H_55F_67L_, Q9UKT9] | 3.61 | 3.49 | 2.57 | 1.24 |
| FECEICGAHFTQKGNLLRHIKL [46F_47E_49E_50I_52G_53A_54H_55F_67L_, Q9UKT9] | -0.919 | -2.34 | 1.1 | 1.26 |
| FTCEICGAHFTQKGNLLRHIKL [46F_47T_49E_50I_52G_53A_54H_55F_67L_, Q9UKT9] | 0.467 | 0.746 | 1.69 | 2.11 |
| FWCEICGAHFTQKGNLLRHIKL [46F_47W_49E_50I_52G_53A_54H_55F_67L_, Q9UKT9] | 3.45 | 3.78 | 2.18 | 1.05 |
| FACEICGAHFTQKGNLLRHIKL [46F_47A_49E_50I_52G_53A_54H_55F_67L_, Q9UKT9] | 3.32 | 1.02 | 0.285 | -0.547 |
| FFCEICGAHFTQKGNLLRHIKL [46F_47F_49E_50I_52G_53A_54H_55F_67L_, Q9UKT9] | 3.34 | 3.33 | 2.07 | 1 |
| FMCEICGAHFTQKGNLLRHIKL [46F_47M_49E_50I_52G_53A_54H_55F_67L_, Q9UKT9] | -0.196 | -0.917 | 1.94 | 0.547 |
| FCCEICGAHFTQKGNLLRHIKL [46F_47C_49E_50I_52G_53A_54H_55F_67L_, Q9UKT9] | 2.06 | 0.682 | 1.31 | 1.03 |
